Source: PubChem BioAssay (EPA / NIEHS)
Values joined by “and” are separate entries in the source; they are usually repeats but may differ in a detail not shown here. Equal entries are not always repeated. A structure can be active in one record and inactive in another. Active and inactive are the calls of the source. The calls were made as follows: active = hit-call score of the fitted dose curve at least 0.9, where 1 is the maximum; inactive = score below 0.9.

How the values were obtained:
[1] = read-out: Interleukin-8 (IL8), CXCL8 (gene 3576); assay: BSK_MyoF_IL8: BioMAP Diversity Plus: MyoF Assay for Interleukin-8 (IL8) Biomarker Activity (AID 2284261); details: primary human lung fibroblasts
Outline: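 In this multiplexed primary-cell system, fibroblasts from human lung are treated with chemicals, and IL-8 is detected by ELISA at 24 h, with DMSO serving as the negative reference.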

Decorin, DCN (gene 1634) = assay: BSK_MyoF_Decorin: BioMAP Diversity Plus: MyoF Assay for Decorin Biomarker Activity (AID 2284265); details: primary human lung fibroblasts
Outline: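 Lung fibroblast cultures, 24 h chemical exposure. Decorin by ELISA, positive fitting direction, DMSO baseline.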

[2] = BSK_MyoF_SRB: Viability Assessment in the BioMAP Diversity Plus: MyoF Assay (AID 2284267); details: primary human lung fibroblasts;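 also: total protein by SRB absorbance in parallel cultures as cytotoxicity measure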
Outline: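 Human lung fibroblasts dosed with chemical and assessed 24 h later for overt cytotoxicity in parallel cultures. Total protein quantified by sulforhodamine B staining (0.1% SRB after 10% TCA fixation), read at 560 nm, analysed in positive direction versus DMSO baseline.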

[3] = read-out: Matrix Metallopeptidase 1 (MMP1), MMP1 (gene 4312); assay: BSK_MyoF_MMP1: BioMAP Diversity Plus: MyoF Assay for Matrix Metallopeptidase 1 (MMP1) Biomarker Activity (AID 2284268); details: primary human lung fibroblasts
Outline: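 MMP1 measured by ELISA 24 h after dosing primary human lung fibroblasts; cytotoxicity checked in parallel cultures by sulforhodamine B total-protein staining read at 560 nm.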

[4] = read-out: TIMP metallopeptidase inhibitor 1 (TIMP1), TIMP1 (gene 7076); assay: BSK_MyoF_TIMP1: BioMAP Diversity Plus: MyoF Assay for TIMP metallopeptidase inhibitor 1 (TIMP1) Biomarker Activity (AID 2284269); details: primary human lung fibroblasts
Outline: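 Primary human lung fibroblasts, MyoF multiplex system; chemical exposure 24 h; TIMP-1 by ELISA; positive fitting direction vs DMSO control.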

[5] = read-out: Macrophage Inflammatory Protein-1 Alpha (MIP1a), CCL3 (gene 6348); assay: BSK_IMphg_MIP1a: BioMAP Diversity Plus: IMphg Assay for Macrophage Inflammatory Protein-1 Alpha (MIP1a) Biomarker Activity (AID 2284255); details: primary human endothelial cells with macrophages
Outline: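 Co-culture of human venular endothelial cells and macrophages exposed to compounds for 24 h; MIP-1a measured by ELISA relative to DMSO. Cytotoxicity assessed in parallel cultures by sulforhodamine B total-protein staining at 560 nm.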

CD69, CD69 (gene 969) = assay: BSK_IMphg_CD69: BioMAP Diversity Plus: IMphg Assay for CD69 Biomarker Activity (AID 2284257); details: primary human endothelial cells with macrophages
Outline: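 Human venular endothelial cells co-cultured with macrophages; CD69 quantified by ELISA 24 h after compound addition. Activity fitted in the positive direction relative to DMSO baseline; cytotoxicity tracked in parallel cultures via SRB total-protein staining.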

[6] = read-out: Monocyte Chemoattractant Protein-1 (MCP1), CCL2 (gene 6347); assay: BSK_BF4T_MCP1: BioMAP Diversity Plus: BF4T Assay for Monocyte Chemoattractant Protein-1 (MCP1) Biomarker Activity (AID 2284259); details: primary human bronchial epithelial cells with fibroblasts
Outline: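 Co-culture of bronchial epithelial cells and dermal fibroblasts dosed with chemical; MCP-1 measured by ELISA 24 h later. Activity fitted in positive direction versus DMSO; cytotoxicity checked by SRB staining in parallel cultures.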

[7] = read-out: Interleukin-8 (IL8), CXCL8 (gene 3576); assay: BSK_BF4T_IL8: BioMAP Diversity Plus: BF4T Assay for Interleukin-8 (IL8) Biomarker Activity (AID 2284263); details: primary human bronchial epithelial cells with fibroblasts
Outline: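 Human bronchial epithelial cells with dermal fibroblasts co-culture; IL-8 measured by ELISA 24 hours after dosing, fitted vs DMSO. Cytotoxicity tracked in parallel cultures by SRB total-protein staining.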

[8] = read-out: Interleukin-1 alpha (IL1a), IL1A (gene 3552); assay: BSK_BF4T_IL1a: BioMAP Diversity Plus: BF4T Assay for Interleukin-1 alpha (IL1a) Biomarker Activity (AID 2284264); details: primary human bronchial epithelial cells with fibroblasts
Outline: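 Human bronchial epithelial cells co-cultured with dermal fibroblasts, dosed and read at 24 h. Secreted/surface IL-1α quantified by ELISA; gain-of-signal fitted relative to DMSO baseline. Parallel SRB total-protein staining tracked cytotoxicity.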

KRT18 (gene 3875) = assay: BSK_BF4T_Keratin818: BioMAP Diversity Plus: BF4T Assay for Keratin 818 Biomarker Activity (AID 2284266); details: primary human bronchial epithelial cells with fibroblasts
Outline: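 Co-culture of human bronchial epithelial cells and dermal fibroblasts, chemical exposure 24 h. Keratin 8/18 measured by ELISA; positive-direction fit vs DMSO. SRB total protein run in parallel cultures for cytotoxicity.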

[9] = read-out: Matrix Metallopeptidase 1 (MMP1), MMP1 (gene 4312); assay: BSK_BF4T_MMP1: BioMAP Diversity Plus: BF4T Assay for Matrix Metallopeptidase 1 (MMP1) Biomarker Activity (AID 2284270); details: primary human bronchial epithelial cells with fibroblasts
Outline: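 Co-culture of human bronchial epithelial cells and dermal fibroblasts; MMP-1 levels measured by ELISA 24 hours after chemical dosing, relative to DMSO. Cytotoxicity checked in parallel cultures by SRB total-protein staining.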

[10] = read-out: Matrix Metallopeptidase 3 (MMP3), MMP3 (gene 4314); assay: BSK_BF4T_MMP3: BioMAP Diversity Plus: BF4T Assay for Matrix Metallopeptidase 3 (MMP3) Biomarker Activity (AID 2284271); details: primary human bronchial epithelial cells with fibroblasts
Outline: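 Co-culture of human bronchial epithelial cells and dermal fibroblasts dosed 24 h; MMP-3 measured by ELISA, positive-direction fit versus DMSO. Cytotoxicity tracked by SRB total-protein staining (560 nm) in parallel cultures.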

[11] = read-out: Tissue plasminogen activator (tPA), PLAT (gene 5327); assay: BSK_BF4T_tPA: BioMAP Diversity Plus: BF4T Assay for Tissue plasminogen activator (tPA) Biomarker Activity (AID 2284272); details: primary human bronchial epithelial cells with fibroblasts
Outline: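 tPA level quantified by ELISA at 24 h post-treatment in bronchial epithelial/dermal fibroblast co-cultures, gain of signal scored against DMSO baseline. Parallel cultures stained with 0.1% SRB (560 nm) to flag overt cytotoxicity.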

[12] = read-out: Plasminogen Activator Inhibitor-1 (PAI1), SERPINE1 (gene 5054); assay: BSK_BF4T_PAI1: BioMAP Diversity Plus: BF4T Assay for Plasminogen Activator Inhibitor-1 (PAI1) Biomarker Activity (AID 2284273); details: primary human bronchial epithelial cells with fibroblasts
Outline: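 Co-culture of human bronchial epithelial cells and dermal fibroblasts exposed to compound for 24 h. PAI-1 measured by ELISA; activity fitted in positive direction versus DMSO. Parallel SRB staining assessed overt cytotoxicity.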

[13] = BSK_BF4T_SRB: Viability Assessment in the BioMAP Diversity Plus: BF4T Assay (AID 2284274); details: primary human bronchial epithelial cells with fibroblasts
Outline: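 Co-culture of human bronchial epithelial cells and dermal fibroblasts (BioMAP BF4T) exposed 24 h. Total protein by sulforhodamine B staining (0.1% SRB after 10% TCA fixation, 560 nm) in parallel cultures; fitted vs DMSO.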

[14] = read-out: urokinase Plasminogen Activator (uPA), PLAU (gene 5328); assay: BSK_BF4T_uPA: BioMAP Diversity Plus: BF4T Assay for urokinase Plasminogen Activator (uPA) Biomarker Activity (AID 2284275); details: primary human bronchial epithelial cells with fibroblasts
Outline: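 Co-culture of human bronchial epithelial cells and dermal fibroblasts; uPA quantified by ELISA 24 hours after dosing, fitted relative to DMSO. Parallel SRB total-protein staining assessed overt cytotoxicity.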

[15] = read-out: Matrix Metallopeptidase 9 (MMP9), MMP9 (gene 4318); assay: BSK_BF4T_MMP9: BioMAP Diversity Plus: BF4T Assay for Matrix Metallopeptidase 9 (MMP9) Biomarker Activity (AID 2284276); details: primary human bronchial epithelial cells with fibroblasts
Outline: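 Co-culture of human bronchial epithelial cells and dermal fibroblasts dosed for 24 h; MMP-9 quantified by ELISA and fitted upward versus DMSO. Cytotoxicity monitored in parallel cultures by SRB total-protein staining at the biomarker time point.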

[16] = read-out: Interleukin-8 (IL8), CXCL8 (gene 3576); assay: BSK_IMphg_IL8: BioMAP Diversity Plus: IMphg Assay for Interleukin-8 (IL8) Biomarker Activity (AID 2284277); details: primary human endothelial cells with macrophages
Outline: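 Co-culture of human venular endothelial cells and macrophages exposed to chemicals for 24 h; IL-8 quantified by ELISA and compared against the DMSO baseline, with SRB total-protein staining in parallel cultures for cytotoxicity.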

[17] = read-out: Intercellular Adhesion Molecule 1 (ICAM1), ICAM1 (gene 3383); assay: BSK_BE3C_ICAM1: BioMAP Diversity Plus: BE3C Assay for Intercellular Adhesion Molecule 1 (ICAM1) Biomarker Activity (AID 2284278); details: primary human bronchial epithelial cells;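 also: cell-surface ICAM-1 protein level quantified by ELISA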
Outline: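 Primary human bronchial epithelial cells were exposed to compound for 24 h, after which cell-surface ICAM-1 was quantified by ELISA. Activity was fitted in the gain-of-signal direction against DMSO as negative control and baseline.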

Measured: AC50

CCOP(=S)(OCC)SCS(=O)(=O)CC
inactive: [1] | Decorin, DCN (gene 1634) | [2] | [3] | [4]

N#Cc1c(-c2ccc(Cl)cc2)[nH]c(C(F)(F)F)c1Br
inactive: Decorin, DCN (gene 1634) | [3]
active: [1] 0.17 µM | [2] 0.802 µM | [4] 20 µM

CCOP(=S)(OCC)SCn1nnc2ccccc2c1=O
inactive: [1] | Decorin, DCN (gene 1634) | [2] | [3] | [4]

C=CC(=O)OCC(CC)(COC(=O)C=C)COC(=O)C=C
active: [1] 5.17 µM | Decorin, DCN (gene 1634) 3.09 µM | [2] 2.91 µM | [3] 3.88 µM | [4] 9.61 µM

Cc1ccc2c(c1N)C(=O)c1ccccc1C2=O
inactive: [1] | Decorin, DCN (gene 1634) | [2] | [3] | [4]

ClC(Cl)=C(c1ccc(Cl)cc1)c1ccccc1Cl
active: [1] 9.75 µM | Decorin, DCN (gene 1634) 9.47 µM | [2] 6.71 µM | [3] 9.59 µM | [4] 5.76 µM

COP(=O)(O)OC
inactive: [1] | Decorin, DCN (gene 1634) | [2] | [3] | [4]

O=C(O)C(F)(OC(F)(F)C(F)(F)C(F)(F)F)C(F)(F)F (stereo unspecified)
inactive: [5] | CD69, CD69 (gene 969) | [6] | [1] | [7] | [8] | Decorin, DCN (gene 1634) | KRT18 (gene 3875) | [2] | [3] | [4] | [9] | [10] | [11] | [12] | [13] | [14] | [15] | [16] | [17]
active: [16] 5.95 µM

N#Cc1cc([N+](=O)[O-])ccc1N
inactive: [1] | Decorin, DCN (gene 1634) | [2] | [3] | [4]

O=S1(=O)OCC2C(CO1)C1(Cl)C(Cl)=C(Cl)C2(Cl)C1(Cl)Cl (stereo unspecified)
inactive: [1] | Decorin, DCN (gene 1634) | [2] | [3] | [4]

CC(C)Nc1ccc(Nc2ccccc2)cc1
active: [2] 20 µM | [4] 20 µM
inactive: [1] | Decorin, DCN (gene 1634) | [3]

OCC(F)(F)OC(F)(F)C(F)(F)OC(F)(F)C(F)(F)OC(F)(F)CO
active: [6] 17.9 µM and 22.2 µM | [11] 30 µM and 24 µM
inactive: all other assays above
